# High-throughput results from PubChem.
# CYP2C19 act = activators of human cytochrome P450 2C19; 96,000 tested, under 10 active; activation factor at 5 µM; recombinant CYP2C19, luciferin-H EGE luminescence; active compounds read high; 0 = fully inhibited enzyme, 1 = untreated enzyme; AID 1025;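 active = activation factor of at least 2 at 5 µM in the primary screen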;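 note: 0 = wells with 2.5 mM tranylcypromine and 1 = vehicle-only wells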
# sEH activator = soluble epoxide hydrolase (human) activation | purified human sEH enzymatic activity, activator screen | activation, % at 2 µM | 91,000 compounds, 0.04% hits | AID 717; in the data active = activation above about 37%
# sEH inh = blocks human soluble epoxide hydrolase activity; P34913; AID 707; recombinant human sEH enzymatic activity assay; 91,000 compounds, 0.34% hits; inhibition, % at 2 µM; in the data active = inhibition above about 80%
# CYP2C9 activ = activators of human CYP2C9. activation factor at 5 µM. P11712. 96,000 compounds, 1.4% hits. recombinant CYP2C9, luciferin-H conversion, luminescence; active compounds read high; factor 1 = untreated enzyme, 0 = blocked;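 active = activation factor of 2 or more for CYP2C9 at a 5 µM dose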;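 note: 0 = sulfaphenazole-blocked wells and 1 = vehicle-only wells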
# Target sequence (P11712 whole entry, looked up): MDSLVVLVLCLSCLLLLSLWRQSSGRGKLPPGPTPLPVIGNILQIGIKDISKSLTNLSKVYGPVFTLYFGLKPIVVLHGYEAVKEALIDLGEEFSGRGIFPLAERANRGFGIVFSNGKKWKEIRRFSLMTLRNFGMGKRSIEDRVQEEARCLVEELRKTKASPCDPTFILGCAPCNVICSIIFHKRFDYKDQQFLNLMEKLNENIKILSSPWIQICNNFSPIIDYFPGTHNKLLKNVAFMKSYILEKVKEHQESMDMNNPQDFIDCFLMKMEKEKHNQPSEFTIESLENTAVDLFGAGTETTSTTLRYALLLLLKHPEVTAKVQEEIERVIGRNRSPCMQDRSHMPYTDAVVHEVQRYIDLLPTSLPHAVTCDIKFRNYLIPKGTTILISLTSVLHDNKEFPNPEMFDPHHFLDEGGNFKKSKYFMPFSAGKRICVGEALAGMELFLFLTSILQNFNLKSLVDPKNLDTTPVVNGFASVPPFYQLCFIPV
# CYP2C19 inh = human CYP2C19 inhibition; P33261; CYP2C19 Supersomes, luciferin-H EGE luminescence, 30 min; inhibition, % at 5 µM; 96,000 compounds, 21% hits;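 active = CYP2C19 inhibition above a set limit at 5 µM in the primary screen, cut at about 50% in these data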;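 note: plate controls were negative control wells for no effect and 2.5 mM tranylcypromine positive control for full effect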
# CYP2C9 inh = inhibitors of human CYP2C9 | inhibition, % at 5 µM | CYP2C9 Supersomes, luciferin-H conversion, luminescence | 96,000 compounds, 20% hits | AID 777;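 active = blocking of liver enzyme CYP2C9 beyond about 50% at 5 µM, limit read from the data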
# Numbers without * were called inactive; . = not tested or not shown. Compounds with a hit are over-represented: about 27% of the library has one in this group of screens.
SMILES,CYP2C19 act,sEH activator,sEH inh,CYP2C9 activ,CYP2C19 inh,CYP2C9 inh
COC(=O)c1ccccc1NC(=O)C1CC(=O)N(c2ccc(C)c(C)c2)C1 (configuration not stated),0.6,15,-16,1.5,37,-54
C=CCN1C(=O)CSc2ccc(C(=O)NCc3ccco3)cc21,0.9,.,.,1,8,4
COc1ccc(S(=O)(=O)NCCSCc2ccco2)cc1,0.1,4,-3,0.6,89*,36
COC(=O)Nc1ccc(S(=O)(=O)Nc2cccc3ccccc23)cc1,.,-3,4,.,.,.
O=C(CSc1ccsc1[N+](=O)[O-])NCCc1ccccc1,0.8,20,-22,0.4,22,55*
Cc1ccc(C(=O)/C=C/c2ccccc2)o1,0.3,20,-18,0.4,69*,57*
COCCN1C=C(C(=O)OC)C(c2cc3c(cc2Br)OCO3)C(C(=O)OC)=C1,0.5,19,-20,0.7,46,27
CCOc1ccc(NC(=O)CSc2nnc(-c3ccco3)n2C)cc1,1,.,.,0.9,3,12
COc1ccc(NC(=O)CNS(=O)(=O)c2ccc3nc(C)sc3c2)c(OC)c1,0.7,3,-4,0.5,28,51*
COC(=O)c1ccc(Oc2c(C)oc3c(CN4CCN(C)CC4)c(O)ccc3c2=O)cc1,0.9,-4,5,1,6,4
Cc1ccccc1-n1c(C)nc2ccccc21,0.2,-4,3,0.5,82*,54*
O=C(Nc1ccc(C#Cc2ccccc2)cc1)C1CC1,1.1,4,-2,2.3*,-11,-131
COc1ccc(CCNC(=O)CC2Oc3ccc(Cl)cc3NC2=O)cc1OC (configuration not stated),0.4,.,.,1.5,59*,-51
COC(=O)CSc1nc(N2CCOCC2)c2c(c1C#N)CC(C)(C)N(C)C2,1,-6,7,0.4,5,56*
CCOC(=O)N1CCN(C(=O)c2ccc(CS(=O)(=O)c3ccc(OC)cc3)o2)CC1,1.1,.,.,0.3,-10,71*
CC(C)CNC(=S)NC1CC2CCC(C1)N2Cc1ccccc1 (configuration not stated),.,-12,14,.,.,.
O=C(N1CCC(O)(c2cccnc2)CC1)C12CC3CC(CC(C3)C1)C2,0.8,-5,4,1.1,15,-10
O=C(NCCc1ccccc1)c1ccc(Cl)nc1,.,0,6,.,.,.
O=C(c1ccccc1-c1ccccc1)N1CCN(c2ccccn2)CC1,0.6,-4,7,0.3,40,73*
COc1ccccc1N=c1oc2cc(O)ccc2cc1C(N)=O,0.9,-2,3,0.3,9,71*
CC1=NC(C)Cc2ccccc21 (configuration not stated),1.1,4,-3,1,-10,-2
O=C(NCCCn1ccnc1)c1cc(-c2cccs2)on1,0.2,-3,4,0.5,79*,48
CCCNc1nc(N)nc(-c2cc(Cl)ccc2OC)n1,0.3,-4,6,0.7,74*,26
Cn1c(=O)c(=O)n(C)c2cc(S(=O)(=O)N3CCN(c4cccc(C(F)(F)F)c4)CC3)ccc21,1.1,5,-4,1.1,-11,-9
Cc1ccc(C2Nc3ccccc3-c3nc4ccccc4n32)o1 (configuration not stated),.,8,-14,.,.,.
SMILES,CYP2C19 act,sEH activator,sEH inh,CYP2C9 activ,CYP2C19 inh,CYP2C9 inh
O=C(CSc1ncnc2c1oc1ccccc12)Nc1ccccc1F,1.1,10,-8,0.8,-13,20
CC(Oc1ccc(Cl)cc1Cl)C(=O)Nc1cccnc1 (configuration not stated),.,-3,4,.,.,.
CC(C)NC(=O)C(Sc1ccccc1)c1ccccc1 (configuration not stated),0,7,-6,0.4,96*,62*
Cc1ccc(NC(=O)COC(=O)CCC(=O)c2cccs2)cc1S(=O)(=O)N1CCOCC1,0.7,-12,10,0.5,32,53*
O=C(c1cnc2n(c1=O)CCS2)N1CCN(c2ccc([N+](=O)[O-])cc2)CC1,1.1,-7,6,0.9,-6,9
CCOC(=O)N1CCC(N2C(=O)c3ccc(C(=O)NCc4ccc(F)cc4)cc3C2=O)CC1,0.7,.,.,0.4,29,58*
Cc1cccc(CS(=O)(=O)c2nnc([C@H](Cc3ccccc3)NC(=O)OC(C)(C)C)o2)c1,0.6,19,-19,0.4,36,56*
Cc1cc(C)nc(SCCC(=O)Nc2ccccc2C)n1,0.8,-2,2,1.7,22,-67
CC(C)Cc1[nH]c(=O)c(C#N)c2c1CCCC2,1.1,13,-9,0.7,-7,27
Cc1ccc(CC2CC(=O)N(c3nc4ccccc4n3C)C2=O)cc1 (configuration not stated),0.9,0,-3,1.5,8,-46
Cc1noc(C)c1COC(=O)c1ccc2c(c1)OCCO2,.,-2,1,.,.,.
Cc1ccc2c(c1)C1(OCCO1)C(=O)N2,1,0,-2,1,-2,3
Cc1ccc(N2C(=O)C3ON(c4ccccc4)C(c4ccncc4)C3C2=O)cc1 (configuration not stated),0,-12,14,0,100*,97*
COc1ccc(N2C(=O)C(Cl)=C(N3CCN(Cc4ccccc4)CC3)C2=O)cc1,0.9,1,4,0.6,8,42
COc1cccc(-c2noc(Cn3nc(C)c([N+](=O)[O-])c3C)n2)c1,0.4,-7,6,0.7,56*,31
COC(=O)c1ccc(C2C(Oc3ccc(OC)cc3)C(=O)N2CCc2ccc(F)cc2)cc1 (configuration not stated),0.4,-14,17,0.7,56*,25
CCOC(=O)C1CN(S(=O)(=O)c2ccc(C)cc2)CCN1S(=O)(=O)c1ccc(C)cc1 (configuration not stated),0,10,-12,0.2,96*,78*
CCn1c(SCc2ccc(C#N)cc2)nnc1-c1cccc(Cl)c1,0.3,-8,6,0.9,65*,14
Cc1ccc(Cn2nnnc2CN2CCC(O)(c3ccc(F)cc3)CC2)cc1,0.7,-9,8,0.6,34,37
COc1ccc(NC(=O)C2CCC(CNc3c(N4CCCCC4)c(=O)c3=O)CC2)cc1OC (configuration not stated),0.8,15,-17,0.6,19,36
CN(C)/C=N/c1ncc(C(=O)c2ccc3ccccc3c2)s1,0.5,48*,-49,2.3*,53*,-128
O=C1/C(=C/c2ccc(N3CCOCC3)o2)SC(=Nc2ccccc2)N1CCc1c[nH]c2ccccc12,0.7,-22,24,0.4,26,63*
Cc1oc2c(CN3CCCC3)c(O)ccc2c(=O)c1-c1ccc(Cl)cc1,1,-6,7,0.9,4,7
COC(=O)c1cc(C(=O)c2ccc(Cl)cc2Cl)cn1C,0.4,1,1,0.9,58*,14
